Reference: PubChem BioAssay (Tox21)
Several values for one entry are separate records, joined by “and”; a condition that tells them apart may be missing. Equal entries are not always repeated. Results filed as inconclusive are left out. Where a call stands in place of a potency, no number is given. Activity calls are given as the source filed them. Calls come from the whole dose curve; as a rule, active = well fitted curve in the direction sought with a large enough effect in the repeat runs; inconclusive = weak or mixed curves; inactive = no such curve, though single readings can be large; an effect the other way counts as inactive or inconclusive.
Potency is the fitted concentration of half-maximal effect.

Assay: qHTS RealTime-Glo MT Cell Viability Assay in HEK293 cells - 40 hour (AID 1224874); note: nearly all actives have a fitted effect of over 50% in size
Settings: RealTime-Glo luminescence; max response: hits give low values
Method in brief: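 Luminescence, which tracks viable cell number through reduction of the prosubstrate to a NanoLuc substrate, was read over continuous 37 C culture. Cells (600/well) were premixed with reagent and rested 5 h before 23 nL of compound in DMSO was pinned.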
With `NC(=O)CI` the max response was 1.19% (inactive).
In the case of `CCC(Cl)CCl` (stereo not drawn), the max response is reported as 2.27% (inactive).
With `O=C(O)C(F)(F)C(F)(F)C(F)(F)C(F)(F)C(F)(F)C(F)(F)C(F)(F)C(F)(F)C(F)(F)F` the max response was 1.42% (inactive).
With `CCBr` the max response was 6.85% (inactive).
With `CCOP(=O)(OCC)SCCSCC` the max response was 0.908% (inactive) and 6.69% (inactive).
For `CC(=O)CCC(C)=O`, the max response was 11.7% (inactive).
With `Nc1nc(=S)[nH][nH]1` the max response was 1.62% (inactive).
With `c1ccc(CN2CCNCC2)cc1` the max response was 3.29% (inactive).
With `CC(C)(Cl)[N+](=O)[O-]` the max response was 2.49% (inactive).
For `CN1C[C@H](CNC(=O)OCc2ccccc2)C[C@@H]2c3cccc4c3c(cn4C)C[C@H]21`, the Potency was 23.9 µM (active).
For `CC(=O)c1cc2c(cc1C)C(C)(C)C(C)CC2(C)C` (stereo not drawn), the max response was -12.1% (inactive).
For `COC(=O)C(Cl)C(=O)OC`, the max response was -20.1% (inactive).
In the case of `O=C(NC(=O)c1c(F)cccc1F)Nc1ccc(OC(F)(F)C(F)OC(F)(F)F)c(Cl)c1` (stereo not drawn), the max response is reported as -1.18% (inactive).
With `CCCCC(CC)COP(=O)(Oc1ccccc1)Oc1ccccc1` (stereo not drawn) the max response was -24.3% (inactive).
For `CC(C)N(CCC(C(N)=O)(c1ccccc1)c1ccccn1)C(C)C` (stereo not drawn), the max response was 2.75% (inactive).
For `CCOP(O)OCC`, the max response was 0.744% (inactive).
In the case of `O=C(O)CC(Cl)C(=O)O` (stereo not drawn), the max response is reported as 0.924% (inactive).
In the case of `Nc1ccc([N+](=O)[O-])cc1[N+](=O)[O-]`, the max response is reported as -23.5% (inactive).
In the case of `NCC(CC(=O)O)c1ccc(Cl)cc1` (stereo not drawn), the max response is reported as 8.41% (inactive).
For `BrCC(Br)C1CCC(Br)C(Br)C1` (stereo not drawn), the max response was -20.5% (inactive).
With `CCC(C)(NC(=O)c1cc(Cl)c(C)c(Cl)c1)C(=O)CCl` (stereo not drawn) the Potency was 13.9 µM (active).
For `N#C/C(N)=C(/N)C#N`, the max response was 0.894% (inactive).
For `BrCCCCBr`, the max response was 17.9% (inactive).
With `Cn1sc(Cl)cc1=O` the max response was -14% (inactive).
With `S=C=NCc1ccccc1` the Potency was 44.1 µM (active).
With `C=CCN1CC[C@]23c4c5ccc(O)c4O[C@H]2C(=O)CC[C@@]3(O)[C@H]1C5` the max response was -0.323% (inactive).
With `COC(C)(C)CCC[C@H](C)C/C=C/C(C)=C/C(=O)OC(C)C` the max response was -3.6% (inactive).
In the case of `CC(C)(OO)c1ccccc1`, the max response is reported as -0.0681% (inactive).
In the case of `CC(=O)C(C)(C)C`, the max response is reported as 8.72% (inactive).
With `O=C(NCc1cccnc1)Nc1ccc([N+](=O)[O-])cc1` the Potency was 54.9 µM (active).
With `Cc1ccc(N)cc1C` the max response was 13.4% (inactive).

Assay: A CellTox Green Cytotoxicity Assay to monitor cytotoxicity in HEK293 cells - 24 hour (AID 1224875); note: nearly all actives have a fitted effect of over 45% in size
Settings: CellTox Green fluorescence; series mostly up to 76.8 µM
Method in brief: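 Fluorescence from a DNA-binding dye excluded by viable cells was measured repeatedly in the same HEK293 wells (600 cells/well) during continuous compound exposure at 37 C. Each assay gives one read point: 0, 8, 16, 24, 32 or 40 h.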
For `CCOC(=O)[C@]1(c2ccccc2)Oc2ccccc2[C@@H]1N`, the Potency was “inactive”.
For `CCC(Cl)CCl` (stereo not drawn), the Potency was “inactive”.
For `Cc1ccccc1C(=O)Nc1cccc(OC(C)C)c1`, the Potency was “inactive”.
For `O=C(O)C(F)(F)C(F)(F)C(F)(F)C(F)(F)C(F)(F)C(F)(F)C(F)(F)C(F)(F)C(F)(F)F`, the Potency was “inactive”.
For `CCBr`, the Potency was “inactive”.
In the case of `CCOP(=O)(OCC)SCCSCC`, the Potency is reported as “inactive”.
For `CC(=O)CCC(C)=O`, the Potency was “inactive”.
In the case of `c1ccc(CN2CCNCC2)cc1`, the Potency is reported as “inactive”.
For `CC(C)(Cl)[N+](=O)[O-]`, the Potency was “inactive”.
With `CN1C[C@H](CNC(=O)OCc2ccccc2)C[C@@H]2c3cccc4c3c(cn4C)C[C@H]21` the Potency was “inactive”.
With `CC(=O)c1cc2c(cc1C)C(C)(C)C(C)CC2(C)C` (stereo not drawn) the Potency was 19.5 µM (active).
With `CCOP(=O)(OCC)Oc1ccc([N+](=O)[O-])cc1` the Potency was “inactive”.
In the case of `COC(=O)C(Cl)C(=O)OC`, the Potency is reported as “inactive”.
In the case of `O=C(NC(=O)c1c(F)cccc1F)Nc1ccc(OC(F)(F)C(F)OC(F)(F)F)c(Cl)c1` (stereo not drawn), the Potency is reported as “inactive”.
In the case of `CCCCC(CC)COP(=O)(Oc1ccccc1)Oc1ccccc1` (stereo not drawn), the Potency is reported as “inactive”.
With `CC(C)N(CCC(C(N)=O)(c1ccccc1)c1ccccn1)C(C)C` (stereo not drawn) the Potency was “inactive”.
For `CCOP(O)OCC`, the Potency was “inactive”.
With `O=C(O)CC(Cl)C(=O)O` (stereo not drawn) the Potency was “inactive”.
In the case of `Nc1ccc([N+](=O)[O-])cc1[N+](=O)[O-]`, the Potency is reported as “inactive”.
In the case of `NCC(CC(=O)O)c1ccc(Cl)cc1` (stereo not drawn), the activity change is reported as -19.1% [at 0.29 µM, hits give high values] (inactive).
With `BrCC(Br)C1CCC(Br)C(Br)C1` (stereo not drawn) the Potency was “inactive”.
In the case of `BrCCCCBr`, the Potency is reported as “inactive”.
With `C=CC(=O)NCNC(=O)C=C` the Potency was “inactive”.
With `C=CCN1CC[C@]23c4c5ccc(O)c4O[C@H]2C(=O)CC[C@@]3(O)[C@H]1C5` the Potency was “inactive”.
For `COC(C)(C)CCC[C@H](C)C/C=C/C(C)=C/C(=O)OC(C)C`, the Potency was “inactive”.
For `CC(C)(OO)c1ccccc1`, the Potency was “inactive”.
In the case of `CC(=O)C(C)(C)C`, the Potency is reported as “inactive”.
For `O=C(NCc1cccnc1)Nc1ccc([N+](=O)[O-])cc1`, the Potency was “inactive”.
For `Cc1ccc(N)cc1C`, the Potency was “inactive”.

Assay: A CellTox Green Cytotoxicity Assay to monitor cytotoxicity in HepG2 cells - 16 hour (AID 1224876); note: nearly all actives have a fitted effect of over 45% in size
Settings: CellTox Green fluorescence; series mostly up to 76.8 µM
Method in brief: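 Real-time cytotoxicity: fluorescence of a cell-impermeant cyanine dye binding DNA of dead HepG2 cells, measured repeatedly (0–40 h) during compound exposure at 37 C. Cells seeded 600/well with reagent, dosed after 5 h.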
With `CCOC(=O)[C@]1(c2ccccc2)Oc2ccccc2[C@@H]1N` the Potency was “inactive”.
For `CCC(Cl)CCl` (stereo not drawn), the Potency was “inactive”.
With `Cc1ccccc1C(=O)Nc1cccc(OC(C)C)c1` the Potency was “inactive”.
For `O=C(O)C(F)(F)C(F)(F)C(F)(F)C(F)(F)C(F)(F)C(F)(F)C(F)(F)C(F)(F)C(F)(F)F`, the Potency was “inactive”.
In the case of `CCBr`, the Potency is reported as “inactive”.
With `CCOP(=O)(OCC)SCCSCC` the Potency was “inactive”.
For `CC(=O)CCC(C)=O`, the Potency was “inactive”.
In the case of `Nc1nc(=S)[nH][nH]1`, the Potency is reported as “inactive”.
For `c1ccc(CN2CCNCC2)cc1`, the Potency was “inactive”.
For `CC(C)(Cl)[N+](=O)[O-]`, the Potency was “inactive”.
For `CN1C[C@H](CNC(=O)OCc2ccccc2)C[C@@H]2c3cccc4c3c(cn4C)C[C@H]21`, the Potency was 23.9 µM (active).
For `CC(=O)c1cc2c(cc1C)C(C)(C)C(C)CC2(C)C` (stereo not drawn), the Potency was 38.9 µM (active).
For `CCOP(=O)(OCC)Oc1ccc([N+](=O)[O-])cc1`, the Potency was “inactive”.
In the case of `COC(=O)C(Cl)C(=O)OC`, the Potency is reported as “inactive”.
In the case of `O=C(NC(=O)c1c(F)cccc1F)Nc1ccc(OC(F)(F)C(F)OC(F)(F)F)c(Cl)c1` (stereo not drawn), the Potency is reported as “inactive”.
For `CCCCC(CC)COP(=O)(Oc1ccccc1)Oc1ccccc1` (stereo not drawn), the Potency was “inactive”.
In the case of `CC(C)N(CCC(C(N)=O)(c1ccccc1)c1ccccn1)C(C)C` (stereo not drawn), the Potency is reported as “inactive”.
With `CCOP(O)OCC` the Potency was “inactive”.
In the case of `Nc1ccc([N+](=O)[O-])cc1[N+](=O)[O-]`, the Potency is reported as “inactive”.
For `NCC(CC(=O)O)c1ccc(Cl)cc1` (stereo not drawn), the cytotoxicity increase was -3.17% [at 0.29 µM] (inactive).
With `BrCC(Br)C1CCC(Br)C(Br)C1` (stereo not drawn) the Potency was “inactive”.
For `N#C/C(N)=C(/N)C#N`, the Potency was “inactive”.
For `BrCCCCBr`, the Potency was “inactive”.
With `Cn1sc(Cl)cc1=O` the Potency was “inactive”.
With `C=CC(=O)NCNC(=O)C=C` the Potency was “inactive”.
In the case of `S=C=NCc1ccccc1`, the Potency is reported as “inactive”.
With `C=CCN1CC[C@]23c4c5ccc(O)c4O[C@H]2C(=O)CC[C@@]3(O)[C@H]1C5` the Potency was “inactive”.
For `COC(C)(C)CCC[C@H](C)C/C=C/C(C)=C/C(=O)OC(C)C`, the Potency was “inactive”.
With `CC(C)(OO)c1ccccc1` the Potency was “inactive”.
In the case of `ClP(Cl)(Cl)(Cl)Cl`, the Potency is reported as “inactive”.
With `CC(=O)C(C)(C)C` the Potency was “inactive”.
With `O=C(NCc1cccnc1)Nc1ccc([N+](=O)[O-])cc1` the Potency was “inactive”.
With `Cc1ccc(N)cc1C` the Potency was “inactive”.
